We go through 14 molecules from PubChem BioAssay (NCI).

This is part of a sample that, as a whole, favours compounds with a hit. Of some 83,000 tested, about 20% had one in any assay.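 Plates (96-well) were seeded with cells, treated with compound at one concentration, and incubated for 48 hours before percent growth was determined.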 Calls of active or inactive are those of the source. The calls were made as follows: active = growth percent below 10; inactive = the rest.

The test has as its system MDA-MB-468 breast. The test is described as follows: NCI-60 one-dose screen, 48 h (100 = growth as untreated, 0 = no growth, -100 = all killed). The settings on record: 10 µM unless noted.
As to `Cc1cccc2sc(/N=C(\N)C(Cl)(Cl)Cl)nc12`, the growth is 110% (inactive). The result for `Cc1c2ccccc2nc2c1ccc1cccnc12` reads 89.8% (inactive); that for `COc1ccc(NC(=O)c2c(Nc3ccc(OC)cc3OC)n[nH]c2N)c(OC)c1`, 82.3% (inactive). To `COc1ccc(/C=N\NC(=O)c2cc(-c3ccc(Br)cc3)n(-c3ccc(S(N)(=O)=O)cc3)n2)cc1` belongs -1.98% (active); to `O=C(O)c1cc([N+](=O)[O-])ccc1Oc1ccccc1`, 101% (inactive).

Take `CCCCCCCCCCCCCCCCNC(=S)N/N=C/c1ccc(O)cc1O`: the growth is 57.1% (inactive). To `CCOC(=O)CC(=O)OC` belongs 102% (inactive); to `CC(C)[C@H]1COC(=O)N1[C@@H]1C(=O)N([C@@H](CCC(=O)N2CCN(C3CCCC3)CC2)C(=O)N[C@@H]2CCCc3ccccc32)[C@@H]1/C=C/c1cccc(Cl)c1`, -11.4% (active); to `CCCCCN(CCCCC)CCCCCCCCN1CCCc2ccccc21`, 99.9% (inactive). The result for `CCN(CC)CCC(=O)Nc1ccc(Cn2nnc3c2C(=O)c2nnn(Cc4ccc(NC(=O)CCN(CC)CC)cc4)c2C3=O)cc1` reads -66.4% (active); that for `COc1ccc(Cc2nn(CC(=O)N/N=C/c3ccc(Cl)cc3)c(=O)c3c(C)noc23)cc1`, 80.4% (inactive); that for `C/C(O)=C(/C=N/C(=S)Nc1ccccc1)C(=O)Nc1ccccc1C`, 99.7% (inactive). Turning to `CC(=O)Oc1ccc(C23c4ccccc4C2(OC(C)=O)c2cc(OC(C)=O)ccc23)cc1` (centres undefined), the growth was 14.8% (inactive). To `N#C/C(=C\c1c(-c2ccccc2)[nH]c2ccccc12)C(=O)c1ccccc1` belongs 86.9% (inactive).
